# MITF act = increases MITF-driven TRPM1 promoter luciferase signal | SK-MEL-5 TRPM1-promoter luciferase, 24 h; % of positive control, neutral wells = 0 | activation, % at 12.5 µM | 300,000 compounds, 0.75% hits | AID 588334;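 active = mean activation of at least 80% with every replicate also reaching 80%; inconclusive = mean reaches 80% but some replicate falls short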
# TRPM1 prom inh = inhibitors of MITF-driven TRPM1 promoter in melanoma cells; SK-MEL-5 TRPM1 promoter luciferase, 24 h; inhibition, % at 12.5 µM; 330,000 compounds, 0.83% hits;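 active = mean inhibition across replicates of 60% or more, whatever share of single replicates reaches that level; inconclusive = some that reach 60%, reason not given; inactive = mean inhibition across replicates below 60%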
# EWS-Fli inh = EWS/Fli transcriptional activity inhibition. 350,000 compounds, 0.67% hits. AID 651661. inhibition, % at 12.6 µM. A673 NR0B1-luciferase reporter, viability-normalised;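 active = mean inhibition of at least 50% after viability correction, with every replicate also passing that limit; inconclusive = mean reaches 50% but only one of two replicates passes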;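 also: firefly luciferase signal divided by Alamar Blue viability fluorescence both relative to DMSO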
# PAX8 reporter = PAX8 transcriptional activity inhibition; 360,000 compounds, 1.2% hits; inhibition, % at 12.6 µM; RMG-I TPO-luciferase reporter, SteadyGlo, 24 h; AID 652154;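 active = mean replicate inhibition at least 60% with every replicate also reaching 60%; inconclusive = only one of the two criteria is met; inactive = mean below 60% and not all replicates reaching 60%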;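 also: luciferase light reporting Pax8 driven TPO promoter activity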
# Wnt act = Wnt/beta-catenin pathway activation. 300,000 compounds, 1.2% hits. activation, % at 9.35 µM. Wnt/beta-catenin reporter cell assay, activator, plate reader; in the data active = activation above about 30%, passing the limit was not always enough; inconclusive = no clear call, values can overlap the other calls
# esBAF inh = blocks esBAF chromatin remodeling in mouse ES cells; reporter increase, % at 12.5 µM; 350,000 compounds, 2% hits; Bmi1-luciferase knock-in reporter, 24 h; 100% = twice the neutral-well signal; in the data active = activation above about 40%; inconclusive = no clear call, values can overlap the other calls;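 also: a rise in the Bmi1 reporter signal indicates esBAF inhibition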
# Hits are given with their value; – = inactive; ? = inconclusive; · = not tested or not shown. The list is not random: actives were taken first. Their share in the collection is about 4%.
SMILES,MITF act,TRPM1 prom inh,EWS-Fli inh,PAX8 reporter,Wnt act,esBAF inh
CCN1c2ccccc2-c2nc3ccccc3n2C1c1ccco1 (stereo unspecified),·,–,·,·,–,–
CCc1ccc(-c2cc(C(=O)Nn3cnnc3)c3ccccc3n2)cc1,–,66,78,·,–,·
CC(C)OC(=O)Cn1nnc2c(cnn2-c2ccccc2)c1=O,–,–,·,·,·,46.9
CO[C@@H]1CN(C)C(=O)c2ccc(NC(=O)Nc3cccc(F)c3)cc2OC[C@@H](C)NC[C@@H]1C,·,·,–,–,·,–
CC(=O)Nc1ccc(-c2ccnc3c2CC(C(=O)NCc2ccco2)O3)cc1 (stereo unspecified),·,·,62,?,–,–
O=c1[nH]c(/C=C/c2ccc(Br)cc2)nc2ccccc12,–,–,–,–,45.3,–
Cn1c(-c2ccc3ccccc3n2)nc2cnccc21,·,–,·,·,–,66
COc1ccc(N=C(C)C2=C(O)c3ccccc3C2=O)cc1,–,–,·,–,57.6,·
Cc1ccc2[nH]c(C(=O)Nc3ccc(F)cc3)cc2c1,–,–,–,–,–,61.9
CCOc1ccc2nc(NC(=O)c3ccco3)sc2c1,–,–,–,–,–,–
COc1ccc(C(=O)/C=C/c2ccccc2F)c(OC(=O)c2ccc([N+](=O)[O-])cc2)c1,–,–,·,–,35.2,–
Cc1ccnc(NC(=O)c2sc3ccccc3c2Cl)c1,–,–,·,–,·,·
CC1(C)CC(=O)C=C(c2ccc(-c3ccc(OC(F)(F)F)cc3)cc2)C1=O,·,·,–,–,–,56
O=C(NCCN1C(=O)C2C3C=CC(C3)C2C1=O)Nc1ccc(Br)cc1 (stereo unspecified),–,–,–,–,37,62
Cc1cc2oc(=O)cc(CN3CCC(C)CC3)c2cc1C,–,–,–,–,–,41
COCC(=O)OC1CCn2c1nc1c2C(=O)C(C)=C(NC(C)=O)C1=O (stereo unspecified),–,86,–,115,–,·
COc1cc2c(cc1[N+](=O)[O-])-c1ccccc1C2,–,–,–,–,–,41.6
Cc1noc(C)c1S(=O)(=O)Nc1ccc2c(c1)C(=O)N([C@H](C)CO)C[C@H](C)[C@@H](CN(C)Cc1ccc(Oc3ccccc3)cc1)O2,·,·,–,·,·,–
Cc1ccc(C(=O)NC(NCC2CCCO2)C(Cl)(Cl)Cl)cc1 (stereo unspecified),–,–,–,–,–,·
C(=C\c1nc2ccccc2[nH]1)/c1ccccc1,·,–,·,·,·,–
C[C@H]1CCCCO[C@H](CN(C)Cc2ccc(C(F)(F)F)cc2)[C@@H](C)CN([C@@H](C)CO)C(=O)c2cc(NC(=O)Nc3ccc(F)cc3)ccc2O1,·,·,–,96,·,–
Cc1ccccc1C(=O)Nc1c(C(=O)N2CCCC2)cnn1-c1ccccc1,–,–,–,·,–,–
CC(C)c1cn(CC[C@@H]2CC[C@H](NC(=O)C3CCOCC3)[C@H](CO)O2)nn1,·,·,·,–,·,·
CN(C)CCCN(C(=O)c1cc(-c2cccs2)nc2ccccc12)c1nc2ccc(F)cc2s1,–,86.9,–,–,–,–
CC(=O)c1cccc(NC(=O)c2sc3nc4n(c(=O)c3c2C)CCCCC4)c1,–,–,–,–,–,–
SMILES,MITF act,TRPM1 prom inh,EWS-Fli inh,PAX8 reporter,Wnt act,esBAF inh
COc1cc(/C=N/Nc2nc3ccccc3[nH]2)ccc1O,–,–,–,–,–,47
COc1ccc(S(=O)(=O)Nc2ccc3c(c2)C(=O)N([C@H](C)CO)C[C@@H](C)[C@H](CN(C)C(=O)CCC(F)(F)F)OCCCC[C@@H](C)O3)cc1,·,·,–,–,·,–
CCC(=O)Nc1cc(C(=O)O)ccc1S(=O)(=O)c1ccc(C)cc1,–,–,–,64.4,–,–
CO[C@@H]1CN(C)C(=O)c2ccc(NS(=O)(=O)c3ccccc3)cc2OC[C@@H](C)N(Cc2ccccn2)C[C@H]1C,·,·,–,–,·,–
O=C(Nc1ccccc1F)c1ccn[nH]1,–,–,–,–,–,·
CNC(=O)C[C@@H]1CC[C@H]2[C@@H](COC[C@@H](O)CN2Cc2ccc(Cl)c(Cl)c2)O1,·,·,–,–,·,–
CC(C)CC(=O)NC(=S)Nc1ccc(Cl)cn1,–,–,–,–,–,49
CCCn1c(=O)c(C(=O)Nc2ccccc2)c(O)c2ccccc21,–,–,·,·,·,–
CCCC(=O)Nc1ccc2c(c1)C(=O)N(C)[C@H]1CC[C@@H](CC(=O)NCCOC)O[C@@H]1CO2,·,·,–,–,·,–
O=C(NC1CCCCC1)c1cc(-c2ccc(Cl)cc2)on1,–,–,–,–,–,49
O=c1c2ccccc2oc2cc(C#Cc3ccccn3)ccc12,–,–,–,–,34,–
C[C@@H]1CCCCO[C@H](CN(C)S(=O)(=O)c2ccccc2)[C@H](C)CN([C@@H](C)CO)C(=O)c2cc(NS(=O)(=O)c3ccccc3)ccc2O1,·,·,–,–,·,–
CC(=O)Nc1ccc(NC(=O)COC(=O)c2c3c(nc4ccccc24)CCN(Cc2ccccc2)C3)cc1,–,–,–,–,–,·
COc1ccc2cc3cc(C(=O)N(C)C4CCCCC4)oc3nc2c1,–,–,·,·,–,50.6
C(=C\c1ccco1)/c1nc2ccccc2[nH]1,–,–,·,–,52,·
CCn1c(CCc2ccccc2)nc2ccccc21,·,–,–,–,–,42
Cc1ccc(NC(=O)c2cc(-c3cccs3)on2)cc1C,99,–,–,–,39,52
CO[C@H]1CC[C@@H]2CCOc3ccc(C#N)cc3C(=O)N(C)C[C@H](C)C(=O)N(C)C[C@H]1O2,·,·,–,–,·,–
O=C(NCc1ccccn1)c1cc(-c2ccc(-c3ccccc3)cc2)nc2ccccc12,–,–,–,–,–,45
Cc1ccc(S(=O)(=O)N(C)C[C@@H]2Oc3ncc(Br)cc3C(=O)N([C@@H](C)CO)C[C@H]2C)cc1,·,·,–,–,·,–
CCOC(=O)c1ccc(N/C=C/C(=O)c2ccc(OC)cc2)cc1,–,–,·,·,·,?
Cc1noc(C)c1-c1ccc(C(=O)Nc2cccc(NS(C)(=O)=O)c2)c2occc12,·,·,–,–,–,–
COc1ccc2cc(C(=O)NCc3ccccc3)[nH]c2c1,–,–,–,–,–,–
CO[C@@H]1CN(C)C(=O)c2ccc(NC(C)=O)cc2OC[C@@H](C)N(C(=O)c2ccc(F)cc2)C[C@@H]1C,·,·,–,–,·,–
CCCC(=O)Nc1ccc2c(c1)OC[C@H](C)N(CCc1ccccc1)C[C@@H](C)[C@@H](OC)CN(C)C2=O,·,·,–,·,·,–
SMILES,MITF act,TRPM1 prom inh,EWS-Fli inh,PAX8 reporter,Wnt act,esBAF inh
Cc1ccc(C)c(NC(=O)CCc2c(C)nn(-c3ccc(N4CCCCC4)nn3)c2C)c1,–,–,–,–,–,–
Clc1ccc(-c2nc3ccc(Cl)cn3c2Cc2ccsc2)cc1,·,·,–,–,–,71
Oc1c(Cl)cc(CN2CCCCC2)c2cccnc12,–,64,·,·,·,–
Cc1ccc(OCCn2nc3ccccc3n2)c(C)c1,·,–,·,–,–,55
NC(=O)c1ccccc1N/C=C/C(=O)c1ccc(Cl)cc1,–,–,·,–,–,·
O=C(c1cc2cc(Br)ccc2[nH]1)N1CCc2ccccc21,–,–,–,–,–,–
CO[C@@H]1CN(C)C(=O)c2ccc(NC(=O)Nc3cc(Cl)cc(Cl)c3)cc2OC[C@H](C)NC[C@@H]1C,·,·,–,–,·,–
COc1ccc(Cc2c(-c3cccc(Cl)c3)nc3ccc(Br)cn23)c(C)c1,·,·,–,–,–,51.0
CCNC(=O)Nc1ccc2c(c1)C(=O)N(C)[C@@H]1CC[C@H](CC(=O)N[C@@H](C)c3ccccc3)O[C@H]1CO2,·,·,–,–,·,–

# Assay outcomes: PubChem BioAssay, Broad Institute
